Screening results as filed in PubChem BioAssay.
Shown are actives, neighbours in structure and some others; about 11% of the full set was active somewhere.
Luciferase inh = Photinus pyralis luciferase inhibition; P08659; purified P. pyralis luciferase, luminescence, biochemical; Potency, µM (series often up to 115 µM), most hits filed as inhibitors; 76,000 compounds, 2.5% hits; AID 1347043; note: nearly all actives have a fitted effect of over 65% in size
Target sequence (P08659 whole entry, looked up): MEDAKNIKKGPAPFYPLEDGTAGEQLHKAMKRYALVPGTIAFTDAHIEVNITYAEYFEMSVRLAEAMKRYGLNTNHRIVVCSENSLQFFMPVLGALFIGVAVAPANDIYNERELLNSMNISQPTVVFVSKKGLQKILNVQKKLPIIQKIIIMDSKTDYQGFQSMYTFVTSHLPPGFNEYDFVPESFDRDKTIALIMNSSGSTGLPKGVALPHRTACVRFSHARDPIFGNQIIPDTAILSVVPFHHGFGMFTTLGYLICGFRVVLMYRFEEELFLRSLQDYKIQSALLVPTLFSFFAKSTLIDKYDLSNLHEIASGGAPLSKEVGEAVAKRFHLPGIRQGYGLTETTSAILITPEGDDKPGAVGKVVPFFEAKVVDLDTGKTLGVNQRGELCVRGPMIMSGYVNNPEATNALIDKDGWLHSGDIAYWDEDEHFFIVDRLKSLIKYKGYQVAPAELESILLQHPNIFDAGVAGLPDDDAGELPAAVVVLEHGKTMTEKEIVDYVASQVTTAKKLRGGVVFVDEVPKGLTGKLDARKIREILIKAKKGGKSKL
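Cell-free enzyme assay, 10nM P. pyralis luciferase, luciferin and ATP each at 10uM. Inhibition profiled over a 6-point titration, read as luminescence.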
HEK cytotox = cytotoxic compounds in HEK 293 cells. HEK 293 viability, ATP luminescence (CellTiter-Glo), 48-72 h. Potency, µM (highest dose often 115 µM), inactives show top-dose activity change, negative = cytotoxicity, hits mostly inhibitors. 94,000 compounds, 6.6% hits. AID 1345083; note: nearly all actives have a fitted effect of over 60% in size
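250 HEK 293 cells/well; compound by pintool; incubated 48 or 72 hr at 37 degree Celsius; CellTiter-Glo added, 10 min RT, luminescence imaged.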
NIH3T3 tox = cytotoxic compounds in NIH 3T3 cells. NIH 3T3 viability, CellTiter-Glo ATP luminescence, 48-72 h. Potency, µM (titrated, usually from 96.7 µM), for the others: top-dose activity change, negative = cytotoxicity, actives largely listed as inhibitors. 94,000 compounds, 4.3% hits; note: nearly all actives have a fitted effect of over 55% in size
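ATP-dependent luminescence (CellTiter-Glo) served as the viability signal for NIH 3T3 cells treated with compound for 48 or 72 hr at 37 °C.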
NPR1 antag = blocks ANP-stimulated signaling of human Npr1 receptor | P16066 | HEK293 hNpr1 GloSensor cGMP, ANP-stimulated luminescence | Potency, µM (top dose mostly 46.3 µM), inactives show at the top dose activity change, negative = inhibition, hits mostly inhibitors | 76,000 compounds, 1.6% hits | AID 1347048; calls by dose curve; note: nearly all actives have a fitted effect of over 60% in size
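Compound pre-incubated 30 min at room temperature on GloSensor-loaded HEK293 cells stably carrying hNpr1 and the pGS-40F cGMP biosensor. Stimulation uses hNppA at 0.1 nM final; luminescence is taken at baseline and 20 min post-agonist.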
Starred values were filed as active, the others as inactive; i = inactive; u = inconclusive; x = no result given; [ ] = dose if it differs, or a comment. Unless noted, calls come from the whole dose curve; as a rule, active = well fitted curve in the direction sought with a large enough effect; inconclusive = small, poorly fitted or top-dose-only effect, or another doubt; inactive = no such curve, though single readings can be large; an effect the other way counts as inactive or inconclusive. % is set by controls: 0 for no effect and ±100 for the full control effect; potency is the fitted concentration of half-maximal effect.

SMILES | Luciferase inh | HEK cytotox | NIH3T3 tox | NPR1 antag
Cc1cccc(CC(=O)N2CCCN(S(C)(=O)=O)c3ccccc32)c1 | i | -16% | 40µM* | -1%
O[C@@H]1C[C@@H](c2nc(Cc3ccc(F)cc3Cl)no2)N(Cc2ccc(OC(F)(F)F)cc2)C1 | i | 40µM* | u | -12%
N#Cc1cccc(-c2c(C(=O)NC3CCCCC3)nc3sccn23)c1 | x | -7%[172 µM] | -20%[138 µM] | x
COC(=O)NC1CCN(Cc2ccc(-c3ccsc3)cc2)C1 (stereo not drawn) | x | 100µM* | u | x
CC(=O)N1CCN(c2nccc(Nc3ccccc3Cl)n2)CC1 | x | -19%[172 µM] | -28%[138 µM] | x
O=C(NCCc1ccccc1F)c1nc2sccn2c1-c1ccc(C(F)(F)F)cc1 | x | 25µM* | 28µM* | x
O=C(C1CCOCC1)N1CCC(Oc2ccccc2-c2nc(C3CC3)no2)C1 (stereo not drawn) | x | u | -21% | x
CN(Cc1cccnc1)c1nc2c(c(=O)[nH]1)CCN(Cc1ccc(C(F)(F)F)cc1)CC2 | i | 32µM* | u | -17%
COCCC1(NS(C)(=O)=O)CCN(C(=O)NCCc2ccccc2)CC1 | x | i | -15% | x
COc1ccc(CC(=O)N2CCN(C(=O)c3cccc(-c4ccccn4)c3)CC2)cc1 | x | u | -14% | x
O=S(=O)(NCC1CN(CC2CC2)CC12CCCCC2)c1cccnc1 (stereo not drawn) | x | -6% | u | x
O=C(c1cnccn1)N1CC(F)(F)C[C@H]1c1nc(-c2ccccc2)no1 | i | -7% | -27% | -2%
CN(Cc1ccc(F)cc1)c1ccc2ncc(Nc3cccc(N[S+](C)(=O)[O-])c3)n2n1 | i | 35µM* | 32µM* | u
CC(C)CN1CCC(N2CC(Oc3cccc(C(=O)N4CCCC4)c3)C2)CC1 | i | -5% | -10% | 10%
CCOc1ccccc1CN1CCC2(CCN(C(=O)Cc3cccc(Cl)c3)CC2)Oc2ccccc21 | i | -18% | -12% | -1%
Cc1cccc(-c2nc3ccc(C(=O)NC4CC4)cc3o2)n1 | x | 45µM* | u | x
Cc1nn2c(c1-c1ccccc1OCc1ccccc1)N(Cc1ccc(OCC(=O)O)cc1)CCC2 | i | -14% | 25µM* | 0%
CCCc1cc(C(=O)N[C@@H]2CCOC[C@H]2OCCO)n(C)n1 | i | i | -3% | 1%
COc1ccccc1CN1CCC2(CC1)OC(=O)N(Cc1ccccc1F)C2(C)c1ccccc1 (stereo not drawn) | i | 35µM* | 28µM* | -3%
COc1ccccc1CNC(=O)c1cc(-c2ccccc2F)nc2c1cnn2C | x | u | 25µM* | x
Cc1ncsc1CN1CCC(N2CC3(CCCCC3)C2c2ccccc2)CC1 (stereo not drawn) | x | 45µM* | u | x
N#Cc1ccc(C(=O)N2CCC(c3n[nH]c(=O)n3-c3ccccc3)CC2)cc1 | i | 1% | -8% | 3%
COc1ccc(C2Cn3nnc(C(=O)N4CCN(C(=O)c5ccccc5Cl)CC4)c3CO2)cc1 (stereo not drawn) | i | u | u | u
Cn1ncc2c(C(=O)NCC#N)cc(-c3ccc(F)cc3)nc21 | x | u | 35µM* | x
CN(C)c1ccc(-c2nnc([C@H]3CCN(CC4CCCCC4)C3)o2)cc1 | u | 100µM* | u | 0%[70.6 µM]
SMILES | Luciferase inh | HEK cytotox | NIH3T3 tox | NPR1 antag
COc1ccc(Nc2cnc3ccc(-c4ccc(F)cc4)nn23)cc1 | i | u | u | -2%[70.6 µM]
NC(=O)c1ccc(Nc2cnc3ccc(-c4ccccc4)nn23)cc1 | i | u | 28µM* | -10%[70.6 µM]
O=C(NC1CCN(Cc2cccc(-c3ccc(F)cc3F)c2)CC1)c1ccncc1 | x | 32µM* | u | x
Cc1cccc(CN2CCc3nc(C(=O)NCc4ccccc4)oc3CC2)c1 | i | u | u | -27%[70.6 µM]
COCCOC(=O)C1=C(C)N=C2SC=C(CC(=O)N3CCOCC3)N2C1c1cccc(OC)c1 (stereo not drawn) | i | u | -28% | -16%
O=C(NCc1cccc(C(F)(F)F)c1)C1CCCN(Cc2cccc(-c3cccs3)c2)C1 (stereo not drawn) | x | u | 7.9µM* | x
Cc1ccc(-c2cccc(CN3CCCC(N[S+](=O)([O-])c4c(C)noc4C)C3)c2)cc1Cl (stereo not drawn) | x | 13µM* | 16µM* | x
O=C(Cc1ccc(N(Cc2ccc(F)cc2)C(=O)c2ccco2)cc1)Nc1ccc(F)cc1 | i | u | 32µM* | -3%
